# Bioassay records: PubChem BioAssay, several laboratories
# KKLEB tox: reduces viability of KKLEB cystic fibrosis airway cells; KKLEB CF airway cells viability, ATPlite luminescence, overnight; stronger effect = lower value; cells stimulated with P. aeruginosa culture filtrate; activity change (cytotoxicity), % at 5 µM; 360,000 tested, 0.36% active;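 active = corrected activity change at or below -50% at 5 µM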
# EBV LMP1 NFkB: Epstein-Barr LMP1 NF-kappaB reporter inhibition; LMP1-induced NF-kappaB luciferase reporter cells, luminescence; inhibition, % at 12.5 µM; 350,000 tested, 0.69% active; in the data active = inhibition above about 41%;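 also: 0% = neutral control wells and 100% = reference inhibitor control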
# HIF-2a inh: blocks HIF-2a reporter activity. 786-0 RCC cells HIF-2a reporter, luciferase luminescence, overnight. inhibition, % at 18.8 µM. 360,000 tested, 0.72% active. AID 624352;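 active = inhibition of the luminescence signal of 40% or more relative to plate controls, in a single-dose primary screen at 18.75 µM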
# CF NFkB inh: inhibitors of cystic fibrosis induced NF-kB; 360,000 tested, 0.86% active; KKLEB NF-kB-GFP reporter, PAF-induced, GFP fluorescence overnight; AID 588850; inhibition, % at 5 µM;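 active = at least 50% inhibition at 5 µM, scaled per plate between neutral and stimulator controls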;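 also: PAF is a Pseudomonas aeruginosa culture filtrate used as stimulus; plate controls were PAF-stimulated DMSO wells for no effect and unstimulated DMSO wells for full effect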
# Peg3 prom inh: inhibitors of Peg3 promoter; inhibition, % at 20 µM; 360,000 tested, 1.7% active; HeLa PEG-Prom luciferase reporter, luminescence, overnight;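 active = inhibition of at least 50% at 20 µM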
# Shn3 inh set2: reduces Shn3 3'UTR luciferase signal in osteoblasts; Clone20 osteoblast Shn3 3'UTR firefly luciferase, 24 h; inhibition, % at 12.5 µM; 360,000 tested, 0.52% active;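 active = mean inhibition of at least 75% with every replicate also reaching 75%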;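 also: 0% = median of neutral control wells and 100% = pilot-screen positive control compound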
# * hit, by the source's call; . = not tested or not shown; ! = a repeat was not active. This is a sample that favours compounds with a hit; in the whole collection about 2.9% have one here.
SMILES,KKLEB tox,EBV LMP1 NFkB,HIF-2a inh,CF NFkB inh,Peg3 prom inh,Shn3 inh set2
CCC(Sc1nc2ccncc2[nH]1)C(=O)Nc1ccc(C)c(Cl)c1 (stereo unspecified),0.1,-5.1,11.2,-8.9,85.3*,-17.9
OC(CN1CCN(c2ccccn2)CC1)Cn1c2ccc(Cl)cc2c2cc(Cl)ccc21 (stereo unspecified),-7.4,-33.5,10.0,1.5,35.7,5.7
CN(c1ccccc1)S(=O)(=O)c1cccc(NC(=O)c2cccc(C#N)c2)c1,-8.8,3.4,11.4,0.3,45.1,33.5
COc1ccc(CCNC(=O)c2ccc3c(c2)N(Cc2ccccc2)CCS3)cc1OC,-3.1,0.7,3.2,16.4,55.2*,10.3
CC(=O)N(C)c1ccc(OCC(O)Cn2c3ccc(Cl)cc3c3cc(Cl)ccc32)cc1 (stereo unspecified),-12.9,-60.3,27.5,-6.3,61.3*,23.8
CN(Cc1cc(Cl)cc(Cl)c1)CC(C(=O)c1ccccc1)c1ccccc1 (stereo unspecified),-2.5,-8.2,38.5,8.1,25.6,53.1
Cc1ccc(-c2nc(CSCC(=O)N3CCN(c4ccccn4)CC3)c(C)o2)cc1,3.5,7.3,2.0,-17.2,7.7,60.0
COc1ccc(-c2cc(C(F)(F)F)n3nc(C(=O)N4CCOCC4)nc3n2)cc1,1.7,44.1*,-0.1,-2.8,-3.0,6.7
CC(=O)Nc1cccc(-c2ccnc3c2CC(C(=O)Nc2cccc(Oc4ccccc4)c2)O3)c1 (stereo unspecified),5.3,.,21.9,-16.4,50.5*,5.5
CCCCCCCCCCCC1N=C(N)NC(CCCO)=C1C(=O)OC (stereo unspecified),-3.6,-3.1,37.8,7.1,96.1*,25.1
CC(=O)c1cccc(S(=O)(=O)NC2CC2)c1,4.5,-5.4,16.2,1.1,9.2,7.6
NCC1CC2c3ccccc3C1c1ccccc12 (stereo unspecified),-1.3,4.5,7.9,-7.0,-1.6,3.6
CCN(CC)CCCNc1ccc2ncn3c4ccc(O)cc4c(=O)c1c23,-10.6,27.7,34.2,-23.5,22.6,20.7
CCOc1ccccc1C1C2=C(COC2=O)Nc2cc3c(cc21)OCO3 (stereo unspecified),-6.7,0.0,28.6,53.6*,-5.5,35.5
C[C@H](NC(=O)c1ncn(C)c1C(=O)N[C@@H](C)c1ccccc1)c1ccccc1,3.7,3.4,12.4,8.5,11.3,0.6
O=C(Nc1nc(-c2ccccn2)cs1)c1ccc(-c2ccccc2F)o1,-9.6,24.8,-88.5,-26.0,68.5*,19.4
COC(=O)Nc1ccc(Cc2ccncc2)cc1,-14.6,-3.1,10.9,12.2,1.4,2.7
COc1ccc(C(CNC(=O)C(CCSC)NC(=O)c2ccccc2Cl)N2CCCCC2)cc1 (stereo unspecified),-5.8,71.4*,-1.6,-8.8,-8.2,6.5
O=C(Nc1nc(-c2ccccc2)cs1)C1COc2ccccc2O1 (stereo unspecified),8.4,0.4,-82.5,-9.9,-95.5,-11.0
CN(c1ccccc1)S(=O)(=O)c1cccc(NS(=O)(=O)c2ccc(/C=C/C(=O)O)cc2)c1,-0.1,3.3,16.8,-4.0,1.2,1.9
Cc1ccc(-n2cc(CNCCc3ncc(C)[nH]3)c(-c3ccc(F)cc3)n2)cc1,-9.8,-10.6,-54.1,5.7,57.0*,17.8
Nc1nc(-c2ccc3ccccc3c2)cs1,-9.1,-32.6,-378.9,-10.6,-438.6,-39.1
CCN1C(=O)CC(c2ccccc2)N(C2CCCC2)c2nc(Nc3ccc(C(=O)NC4CCN(C)CC4)cc3OC)ncc21 (stereo unspecified),-20.1,-13.8,10.7,-75.4,93.7*,66.2
CCCCSc1nc(C)cc(SCC(=O)N/N=C/c2cccc(OC)c2O)n1,-0.4,15.4,19.3,9.6,53.5*,82.6
CCOC(=O)C1CCCN(C(=O)Cn2sc3nc(C)cc(C)c3c2=O)C1 (stereo unspecified),13.5,-0.5,4.5,16.0,-22.2,97.3*
CCCSc1nc(SCC(=O)NCc2ccccc2)c2c3c(sc2n1)COC(C)(CC)C3 (stereo unspecified),-20.5,29.3,18.5,19.8,18.9,19.5
c1ccc(-c2noc(-c3ccc4ccccc4c3)n2)nc1,-90.7*,82.5*,88.0*,-42.5,86.8*,88.6*
COc1cc2ccccc2cc1C(=O)O,-6.9,-3.7,6.6,-17.5,6.4,4.4
c1cc(-c2cc3cc(N4CCOCC4)ccc3o2)cs1,-70.2*,2.5,-247.4,-6.6,-98.1,-26.9
